This note sets out measurements from PubChem BioAssay (NCATS).

Records with an inconclusive call do not appear. Calls of active or inactive are those of the source. Unless noted, the call rests on the fitted dose curve; in most records, active means well fitted curve in the direction sought with a large enough effect; inconclusive means small, poorly fitted or top-dose-only effect, or another doubt; inactive means no such curve, though single readings can be large; an effect the other way counts as inactive or inconclusive.

In assay [1] the target is Metallo-beta-lactamase type 2 (Klebsiella pneumoniae) (UniProt C7C422). Briefly: qHTS to identify inhibitors of the New Delhi Metallo-beta-lactamase (NDM): assay validation screen against the NCATS LOPAC Collection (AID 1794843).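 Further: nitrocefin turnover by NDM-1 measured as 485 nm absorbance at plateau; on the % scale 0 is the no-effect control and ±100 the full control effect.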 The method in brief: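 Nitrocefin hydrolysis (50 uM substrate stock) by NDM-1, 2 nM final, was followed by 485 nm absorbance after compound preincubation; buffer was 50 mM HEPES pH 7.0, 1 uM ZnSO4, 0.01% Tween20.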

The target in assay [2] is Glutathione peroxidase 1 (Homo sapiens) (UniProt P07203). Description: Primary qHTS Assay for Inhibitors of Recombinant Selenoprotein Glutathione Peroxidase 1 (GPX1) (AID 1845191). Further: nearly all actives have a fitted effect of over 65% in size. Further: potency means the concentration at half of the fitted maximal effect. On activity, negative = inhibition: on the % scale 0 is the no-effect control and ±100 the full control effect. The method in brief:
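GR-coupled readout: NADPH consumption tracked by fluorescence, ex 340/em 450 nm, at t=0 and after 15 min at RT. Final mix 10 nM GPX1, 1 mM GSH, 0.5 mM CHP, 0.5 mM NADPH, 100 nM GR, 0.01% BSA, following 30 min enzyme–compound preincubation.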
For orientation: qHTS replaces the single test concentration by a dilution series.

Assay [3] addresses Phospholipid hydroperoxide glutathione peroxidase GPX4 (Homo sapiens) (UniProt P36969). Description: Primary qHTS Assay for Inhibitors of Recombinant Selenoprotein Glutathione Peroxidase 4 (GPX4) (AID 1845192). Further: nearly all actives have a fitted effect of over 65% in size. Put shortly:
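Steps: GPX4 plus compound, 30 min RT; add GR/GSH/NADPH master mix; start with cumene hydroperoxide; read 340/450 nm fluorescence at 0 and 15 min. Finals were 200 nM GPX4, 1 mM GSH, 0.5 mM CHP, 0.5 mM NADPH, 100 nM GR.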

For assay [4], the target named is Luciferin 4-monooxygenase (Photinus pyralis) (UniProt P08659). Description: Primary firefly luciferase (FLuc) qHTS assay for identification of artifact compounds. (AID 1845220). Further: nearly all actives have a fitted effect of over 60% in size. Put shortly:
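D-luciferin and ATP (10 uM each, final) in Tris acetate buffer pH 7.6 were incubated with compounds for 15 min at room temperature. The reaction was started with 10 nM Photinus pyralis luciferase and luminescence read after 5 min. Percent inhibition was fitted to a 4-parameter Hill equation.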

Assay [5] is described as follows: Primary fluorescence-based thiol-reactive (MSTI) qHTS assay for identification of artifact compounds. (AID 1845221).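 Further: thiol-reactive compounds lower the probe fluorescence signal; nearly all actives have a fitted effect of over 65% in size.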 Put shortly: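 Curve-fitted percent inhibition (4-parameter Hill) derived from fluorescence, Ex 525/Em 598 nm, scaled with Acetyl-MSTI and MSTI; 1 h incubation at room temperature.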
Assay [6] has as its system Nanoluciferase (engineered Oplophorus gracilirostris luciferase). Briefly: Primary Nanoluciferase (NLuc) qHTS assay for identification of artifact compounds. (AID 1845222).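 Further: 0% = DMSO and -100% = no enzyme.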 Put shortly:
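Diluted conditioned medium from NLuc-expressing S16 cells treated with compounds for 15 min at room temperature, then Nano-Glo substrate added; luminescence read after 5 min. Percent inhibition versus no-enzyme and DMSO controls fitted to 4-parameter Hill equation.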

A short description of assay [7]: Primary redox qHTS assay for identification of artifact compounds. (AID 1845223).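 Further: 0% = DMSO and 100% = reference compound.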 Put shortly: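 Redox-cycling detection via DTT (250 uM final) oxidation coupled to Amplex Red (25 uM)/HRP (250 mU/mL) in HBSS. 15 min preincubation plus 30 min after DTT, room temperature. Ex/Em 525/598 nm; 4-parameter Hill fit against DMSO and 10 uM DA3003.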
Assay [8] in a line: qHTS drug screen for cell cycle checkpoint inhibitors in PARPi-resistant BRCA-mutant ovarian cancer cell lines. (AID 1963452; calls by dose curve). Conditions: PEO1/OlaR viability, CellTiter-Glo luminescence, 96 h, stronger effect = lower value. Put shortly: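 PEO1, PEO4 and PEO1/OlaR ovarian cancer cells, 600 per well, exposed 96 h at 37C to a dilution series. Viability read by CellTiter-Glo luminescence, normalized to DMSO and empty wells; activity summarized as Z-AUC.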

Assay [9] can be described thus: qHTS profiling for inhibitors of Plasmodium falciparum proliferation (AID 504749).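 Further: 0% = DMSO vehicle and full inhibition = artemisinin control; nearly all actives have a fitted effect of over 60% in size.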 Conditions: P. falciparum in erythrocytes, SYBR Green DNA, 72 h, at 28.7 µM (top of the series). Put shortly:
(§1)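 Each compound contacts P. falciparum-infected red blood cells for 72 h at 37 C; lysis buffer (Tris, EDTA, saponin, Triton X, SYBR Green I) is added and fluorescence measured next morning; values normalized to controls.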

Another assay concerns 3D7. The description is as above. As to conditions: P. falciparum in erythrocytes, SYBR Green DNA, 72 h; series mostly up to 28.7 µM. The method in brief:
as §1

A further assay relates to 7G8. The description is as above. As to conditions: P. falciparum in erythrocytes, SYBR Green DNA, 72 h; series mostly up to 28.7 µM. Put shortly:
as §1

The mark [10] stands for this setting: measured here: PEO1 parental Z-AUC.

Metallo-beta-lactamase type 2 (Klebsiella pneumoniae), sequence (C7C422 whole entry, looked up): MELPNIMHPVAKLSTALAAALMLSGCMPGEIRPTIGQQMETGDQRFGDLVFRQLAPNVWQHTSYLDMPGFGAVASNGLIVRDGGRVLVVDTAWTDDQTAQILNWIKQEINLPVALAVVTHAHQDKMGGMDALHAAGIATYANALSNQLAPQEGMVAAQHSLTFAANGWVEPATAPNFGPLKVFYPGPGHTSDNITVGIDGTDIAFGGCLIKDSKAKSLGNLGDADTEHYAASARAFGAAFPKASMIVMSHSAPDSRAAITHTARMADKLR
Glutathione peroxidase 1 (Homo sapiens), sequence (P07203 whole entry, looked up): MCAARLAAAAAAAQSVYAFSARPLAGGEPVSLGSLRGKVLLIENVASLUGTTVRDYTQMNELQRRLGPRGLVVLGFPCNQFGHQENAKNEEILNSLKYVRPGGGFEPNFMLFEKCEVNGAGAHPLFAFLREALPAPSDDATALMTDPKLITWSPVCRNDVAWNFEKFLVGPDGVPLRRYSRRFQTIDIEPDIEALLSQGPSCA
Phospholipid hydroperoxide glutathione peroxidase GPX4 (Homo sapiens), sequence (P36969 whole entry, looked up): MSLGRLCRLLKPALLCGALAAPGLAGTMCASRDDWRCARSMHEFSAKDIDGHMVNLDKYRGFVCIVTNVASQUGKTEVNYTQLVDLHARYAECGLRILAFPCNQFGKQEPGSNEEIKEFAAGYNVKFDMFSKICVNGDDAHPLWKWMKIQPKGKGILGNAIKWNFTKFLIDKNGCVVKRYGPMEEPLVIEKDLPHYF

`O=[N+]([O-])c1ccc(CNc2nc(NCc3cccc(C(F)(F)F)c3)nc3nc[nH]c23)cc1`: the Potency result in [1], in assay [2], in assay [3], in assay [4] and in assay [6] was “inactive” each time. For the same compound, the compound was classed as inactive in assay [5] and in assay [7].

As for `CO/N=C(\C(=O)N[C@@H]1C(=O)N2C(C(=O)O)=C(COC(C)=O)CS[C@H]12)c1csc(N)n1`, the Potency result in assay [1] and in assay [3] was “inactive” each time. In addition, the Potency in assay [2] is 8.06 µM (active).

As for `CCOC(=O)N1CCN(/[N+]([O-])=N/Oc2ccc([N+](=O)[O-])cc2[N+](=O)[O-])CC1`, the Potency entry in assay [1], in assay [2] and in assay [3] was “inactive” throughout. Besides, the values for the Z-AUC in [8], in [8] (setting [10]) and in assay [8] (measured here: PEO4 Z-AUC) were 1.46 (inactive), 1.72 and 1.39, respectively.

For `COc1ccc(Br)cc1S(=O)(=O)NC(=O)/C=C/c1ccccc1Cc1ccc2ccccc2c1`, the Potency entry in [1], in assay [2] and in assay [3] was “inactive” each time.

With `O=C(Nc1ccc2c(c1)CCN(Cc1ncn[nH]1)C2)c1ccccc1-c1ccc(C(F)(F)F)cc1`, the Potency entry in [1], in assay [2], in assay [3], in assay [4] and in assay [6] was “inactive” throughout. In addition, the outcome in assay [5] and in [7] was inactive.

In the case of `CC1OC1P(=O)(O)O` (configuration not stated), the Potency entry (in assay [1]; in assay [2]; in assay [3]; in the assay with 3D7; with 7G8) was “inactive” in each case. The figures for the activity, negative = inhibition in [9] (parasite line A) and in [9] (parasite line B) were -11.9% (inactive) and 1.11% (inactive), respectively.

As to `O=c1cc(-c2ccccc2)oc2c(O)c(O)ccc12`, the Potency result in [1], in [2] and in assay [3] was “inactive” throughout.

Take `NCCCCC(=O)O`: the Potency result in [1], in assay [2] and in [3] was “inactive” in each case.

For `NS(=O)(=O)c1ccc(-n2nc(C(F)(F)F)cc2-c2ccc(Cl)cc2)cc1`, the Potency result in [1], in assay [2], in assay [3], in assay [4] and in assay [6] was “inactive” in each case. Also, the compound was classed as inactive in assay [5] and in [7].

With `C=CC(N)CCC(=O)O` (configuration not stated), the Potency entry (in [1]; in [2]; in assay [3]; in the assay on 3D7; in the assay on 7G8) was “inactive” throughout. The figures for the activity, negative = inhibition in [9] (parasite line A) and in assay [9] (parasite line B) were 0.626% (inactive) and 10.5% (inactive), respectively.

With `Brc1cc2c(cc1[C@H]1Nc3ccccc3[C@H]3C=CC[C@H]31)OCO2`, the Potency result in assay [1], in [2] and in assay [3] was “inactive” each time.

Turning to `O=C(Nc1ccc2[nH]ncc2c1)C1CCC1`, the Potency result in [1], in [2], in assay [3], in assay [4] and in [6] was “inactive” each time. For the same compound, the outcome in assay [5] and in assay [7] was inactive.

Turning to `CCC1C(=O)OCC1Cc1cncn1C` (configuration not stated), the Potency entry (in [1]; in assay [2]; in assay [3]; in the assay with 3D7; in the assay on 7G8) was “inactive” throughout. The activity, negative = inhibition in [9] (parasite line A) is -3.99% (inactive); in assay [9] (parasite line B) it was -7.08% (inactive).

As to `CN[C@H](CC(C)C)C(=O)N[C@H]1C(=O)N[C@@H](CC(N)=O)C(=O)N[C@H]2C(=O)N[C@H]3C(=O)N[C@H](C(=O)N[C@H](C(=O)O)c4cc(O)cc(O)c4-c4cc3ccc4O)[C@H](O)c3ccc(c(Cl)c3)Oc3cc2cc(c3O[C@@H]2O[C@H](CO)[C@@H](O)[C@H](O)[C@H]2O[C@H]2C[C@](C)(N)[C@H](O)[C@H](C)O2)Oc2ccc(cc2Cl)[C@H]1O`, the Potency result in assay [1], in assay [2] and in assay [3] was “inactive” throughout. Moreover, the values for the Z-AUC in assay [8], in assay [8] (setting [10]) and in assay [8] (measured here: PEO4 Z-AUC) were -0.534 (inactive), -0.325 and -1.21, respectively.

As for `Cn1c(=O)c(-c2c(Cl)cccc2Cl)cc2cnc(Nc3ccc(N4CCOCC4)cc3)nc21`, the Potency entry in assay [1], in [2] and in assay [3] was “inactive” each time.

Regarding `CC(C)(C=O)Cc1cc(C(C)(C)C)c(O)c(C(C)(C)C)c1`, the Potency entry in assay [1], in [2] and in assay [3] was “inactive” throughout.
